Data taken from the supplement of paper PMC11001985.
Unmarked numbers belong to inactive results.

compound: C#CCNC(=O)CCSSCCC(=O)NCCc1ccc(C=O)c(C=O)c1; assay: lysine labeling ratio R10:1 (500 µM / 50 µM probe), SILAC-ABPP in living cells; higher = lower intrinsic lysine reactivity toward the probe, active = 2 or less; details: HeLa; probe concentrations 500 vs 50 µM
Outline: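 Living SILAC light and heavy HeLa cells in PBS at room temperature were treated with an alkyne-tagged, disulfide-linked lysine probe at 50 µM or 500 µM, with forward and reverse label swaps. The mixed lysates were clicked to biotin-azide, digested with trypsin, captured on neutravidin, released with DTT, alkylated and run by LC-MS/MS on a TIMS-TOF Pro. R for each lysine is the filtered median high-probe/low-probe MS1 peptide ratio, taken again as the median over forward and reverse replicates. Any value above 20 is set to 20.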

UniProt Q15149, sequence (Q15149 whole entry): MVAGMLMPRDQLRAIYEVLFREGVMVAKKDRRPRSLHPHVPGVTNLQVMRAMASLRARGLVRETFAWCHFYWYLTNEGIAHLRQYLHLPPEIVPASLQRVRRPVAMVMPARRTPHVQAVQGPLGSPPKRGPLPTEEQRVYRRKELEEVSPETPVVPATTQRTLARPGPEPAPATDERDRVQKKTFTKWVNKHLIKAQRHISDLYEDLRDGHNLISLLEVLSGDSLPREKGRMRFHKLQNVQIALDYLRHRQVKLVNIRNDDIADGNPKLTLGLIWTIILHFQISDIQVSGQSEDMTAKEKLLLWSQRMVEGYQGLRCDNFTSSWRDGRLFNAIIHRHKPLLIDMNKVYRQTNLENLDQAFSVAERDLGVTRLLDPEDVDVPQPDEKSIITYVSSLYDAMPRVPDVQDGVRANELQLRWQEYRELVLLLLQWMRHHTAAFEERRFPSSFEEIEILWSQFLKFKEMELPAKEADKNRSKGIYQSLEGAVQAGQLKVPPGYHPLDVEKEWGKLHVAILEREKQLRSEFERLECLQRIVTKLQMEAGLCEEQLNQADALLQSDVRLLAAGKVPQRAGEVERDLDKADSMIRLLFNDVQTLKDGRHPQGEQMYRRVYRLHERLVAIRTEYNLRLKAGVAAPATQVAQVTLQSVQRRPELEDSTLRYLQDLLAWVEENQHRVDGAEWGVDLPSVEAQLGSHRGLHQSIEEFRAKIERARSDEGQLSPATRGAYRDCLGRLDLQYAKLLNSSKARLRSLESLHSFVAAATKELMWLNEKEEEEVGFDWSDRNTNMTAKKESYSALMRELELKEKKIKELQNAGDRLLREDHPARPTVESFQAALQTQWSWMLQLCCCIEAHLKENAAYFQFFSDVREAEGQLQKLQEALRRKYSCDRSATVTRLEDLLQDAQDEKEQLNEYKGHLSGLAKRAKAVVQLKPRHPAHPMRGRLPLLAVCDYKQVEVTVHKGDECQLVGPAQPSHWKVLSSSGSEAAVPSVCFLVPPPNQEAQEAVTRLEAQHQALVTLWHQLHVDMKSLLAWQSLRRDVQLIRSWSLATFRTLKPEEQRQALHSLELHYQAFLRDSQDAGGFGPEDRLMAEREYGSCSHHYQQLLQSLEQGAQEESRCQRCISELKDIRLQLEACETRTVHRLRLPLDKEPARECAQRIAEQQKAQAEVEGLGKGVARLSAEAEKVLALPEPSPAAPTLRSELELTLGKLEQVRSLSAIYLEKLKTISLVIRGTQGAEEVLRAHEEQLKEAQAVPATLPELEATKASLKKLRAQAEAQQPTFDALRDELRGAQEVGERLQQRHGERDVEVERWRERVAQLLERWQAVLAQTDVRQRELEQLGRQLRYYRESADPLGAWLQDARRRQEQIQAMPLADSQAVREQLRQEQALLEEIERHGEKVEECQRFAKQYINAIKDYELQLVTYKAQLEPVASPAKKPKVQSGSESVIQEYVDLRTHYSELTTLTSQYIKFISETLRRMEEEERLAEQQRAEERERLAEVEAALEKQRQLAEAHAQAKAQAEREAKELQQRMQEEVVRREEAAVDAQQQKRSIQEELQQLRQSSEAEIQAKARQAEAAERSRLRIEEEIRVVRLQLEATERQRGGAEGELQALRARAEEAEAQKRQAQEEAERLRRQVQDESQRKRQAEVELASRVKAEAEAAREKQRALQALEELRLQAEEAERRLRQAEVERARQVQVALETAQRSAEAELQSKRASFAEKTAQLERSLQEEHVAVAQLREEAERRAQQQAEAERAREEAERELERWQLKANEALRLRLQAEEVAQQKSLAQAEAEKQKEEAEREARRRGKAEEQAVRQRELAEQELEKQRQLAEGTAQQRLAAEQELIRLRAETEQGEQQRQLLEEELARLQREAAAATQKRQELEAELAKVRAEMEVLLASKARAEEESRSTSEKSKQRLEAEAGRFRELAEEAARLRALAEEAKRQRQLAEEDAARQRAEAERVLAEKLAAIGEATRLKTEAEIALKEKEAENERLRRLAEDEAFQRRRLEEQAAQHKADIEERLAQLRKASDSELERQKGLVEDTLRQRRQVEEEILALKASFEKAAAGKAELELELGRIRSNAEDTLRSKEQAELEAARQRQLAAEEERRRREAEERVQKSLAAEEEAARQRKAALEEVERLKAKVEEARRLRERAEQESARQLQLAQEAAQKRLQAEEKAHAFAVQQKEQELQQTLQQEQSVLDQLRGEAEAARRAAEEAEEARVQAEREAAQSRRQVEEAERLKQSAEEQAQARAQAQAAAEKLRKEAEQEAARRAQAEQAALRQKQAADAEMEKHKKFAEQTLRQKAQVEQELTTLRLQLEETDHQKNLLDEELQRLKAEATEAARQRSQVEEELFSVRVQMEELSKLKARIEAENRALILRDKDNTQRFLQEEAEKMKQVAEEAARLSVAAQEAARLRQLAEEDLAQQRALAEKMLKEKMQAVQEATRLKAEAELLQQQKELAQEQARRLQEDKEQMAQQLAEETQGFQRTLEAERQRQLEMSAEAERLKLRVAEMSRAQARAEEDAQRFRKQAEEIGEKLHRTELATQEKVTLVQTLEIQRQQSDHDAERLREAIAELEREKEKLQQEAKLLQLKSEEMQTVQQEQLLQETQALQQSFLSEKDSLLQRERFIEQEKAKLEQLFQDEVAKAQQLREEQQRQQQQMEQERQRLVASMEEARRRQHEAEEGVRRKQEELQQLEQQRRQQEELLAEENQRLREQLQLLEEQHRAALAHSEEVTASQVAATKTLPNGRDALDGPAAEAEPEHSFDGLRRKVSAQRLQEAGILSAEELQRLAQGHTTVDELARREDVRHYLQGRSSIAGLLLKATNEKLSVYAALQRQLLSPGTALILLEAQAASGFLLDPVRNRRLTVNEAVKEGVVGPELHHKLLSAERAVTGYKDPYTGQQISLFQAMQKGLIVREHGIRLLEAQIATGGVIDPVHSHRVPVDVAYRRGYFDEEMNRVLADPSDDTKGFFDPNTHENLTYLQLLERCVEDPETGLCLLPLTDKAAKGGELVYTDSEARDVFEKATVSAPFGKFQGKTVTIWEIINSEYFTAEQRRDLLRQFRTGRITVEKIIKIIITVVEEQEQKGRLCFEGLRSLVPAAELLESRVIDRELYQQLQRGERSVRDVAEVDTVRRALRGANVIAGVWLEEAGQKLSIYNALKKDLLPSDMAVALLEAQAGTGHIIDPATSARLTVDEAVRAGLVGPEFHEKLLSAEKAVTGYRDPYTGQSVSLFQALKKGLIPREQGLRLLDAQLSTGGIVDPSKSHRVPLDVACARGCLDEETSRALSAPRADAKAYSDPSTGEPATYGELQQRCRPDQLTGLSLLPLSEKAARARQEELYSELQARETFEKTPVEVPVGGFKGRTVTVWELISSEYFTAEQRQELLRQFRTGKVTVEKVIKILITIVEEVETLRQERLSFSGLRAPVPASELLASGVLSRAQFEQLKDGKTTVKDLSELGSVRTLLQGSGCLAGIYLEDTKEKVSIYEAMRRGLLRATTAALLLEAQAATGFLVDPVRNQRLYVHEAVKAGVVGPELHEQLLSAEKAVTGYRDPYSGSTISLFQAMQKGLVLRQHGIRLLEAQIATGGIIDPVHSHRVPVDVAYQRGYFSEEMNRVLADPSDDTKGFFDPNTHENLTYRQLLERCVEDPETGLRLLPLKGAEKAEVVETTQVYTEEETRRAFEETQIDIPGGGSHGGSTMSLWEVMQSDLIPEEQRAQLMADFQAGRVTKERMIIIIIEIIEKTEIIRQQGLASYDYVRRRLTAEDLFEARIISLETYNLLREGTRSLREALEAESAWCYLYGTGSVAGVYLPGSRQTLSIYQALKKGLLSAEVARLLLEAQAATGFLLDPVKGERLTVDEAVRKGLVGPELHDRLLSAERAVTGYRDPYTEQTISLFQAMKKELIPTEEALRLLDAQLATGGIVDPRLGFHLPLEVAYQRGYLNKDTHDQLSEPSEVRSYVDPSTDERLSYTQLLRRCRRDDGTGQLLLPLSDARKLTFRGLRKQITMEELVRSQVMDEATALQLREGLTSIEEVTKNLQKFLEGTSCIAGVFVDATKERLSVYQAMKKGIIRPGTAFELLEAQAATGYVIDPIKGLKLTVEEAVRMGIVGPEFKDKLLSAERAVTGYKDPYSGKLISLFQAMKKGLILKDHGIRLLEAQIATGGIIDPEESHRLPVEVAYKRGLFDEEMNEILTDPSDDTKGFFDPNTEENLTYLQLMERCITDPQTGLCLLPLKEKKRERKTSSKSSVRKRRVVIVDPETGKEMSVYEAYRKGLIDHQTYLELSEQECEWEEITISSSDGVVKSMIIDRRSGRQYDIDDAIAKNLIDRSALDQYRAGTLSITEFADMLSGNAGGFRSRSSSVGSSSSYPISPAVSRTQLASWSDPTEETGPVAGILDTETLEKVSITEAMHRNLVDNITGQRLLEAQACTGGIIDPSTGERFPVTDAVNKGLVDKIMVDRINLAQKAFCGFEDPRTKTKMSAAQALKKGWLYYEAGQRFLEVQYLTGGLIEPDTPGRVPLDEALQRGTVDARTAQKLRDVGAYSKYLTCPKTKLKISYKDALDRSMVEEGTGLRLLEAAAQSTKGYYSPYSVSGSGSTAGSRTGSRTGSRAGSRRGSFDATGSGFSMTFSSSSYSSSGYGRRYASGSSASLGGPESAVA
UniProt Q9UBI6, sequence (Q9UBI6 whole entry): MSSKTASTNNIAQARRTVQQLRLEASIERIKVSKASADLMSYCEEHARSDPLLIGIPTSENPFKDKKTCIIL
UniProt O76095, sequence (O76095 whole entry): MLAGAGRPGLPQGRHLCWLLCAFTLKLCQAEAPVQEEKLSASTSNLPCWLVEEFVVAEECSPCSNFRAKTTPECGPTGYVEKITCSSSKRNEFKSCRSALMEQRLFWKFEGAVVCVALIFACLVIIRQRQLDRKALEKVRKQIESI
UniProt O00264, sequence (O00264 whole entry): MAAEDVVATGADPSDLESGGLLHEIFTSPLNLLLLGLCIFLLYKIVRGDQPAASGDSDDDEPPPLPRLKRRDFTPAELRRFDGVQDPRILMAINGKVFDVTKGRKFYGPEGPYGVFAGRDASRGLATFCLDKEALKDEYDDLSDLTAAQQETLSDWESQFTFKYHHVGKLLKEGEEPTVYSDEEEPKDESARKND

Row | Target | lysine labeling ratio R10:1
1 | ITGB1 (lysine site: K551) (UniProt P05556) | 5.51
2 | VPS35 (lysine site: K515) (UniProt Q96QK1) | 1.25 (active)
3 | PGRMC1 (lysine site: K102) (UniProt O00264) | 5.04
4 | JTB (lysine site: K94) (UniProt O76095) | 5.2
5 | MTDH (lysine site: K195) (UniProt Q86UE4) | 1.36 (active)
6 | UniProt Q15149 (lysine site: K3887) | 3.96
7 | NSUN2 (lysine site: K28) (UniProt Q08J23) | 2.49
8 | SEMA3C (lysine site: K416) (UniProt Q99985) | 2.36
9 | PA2G4 (lysine site: K376) (UniProt Q9UQ80) | 1.5 (active)
10 | MSLN (lysine site: K299) (UniProt Q13421) | 3.1
11 | FBL (lysine site: K84) (UniProt P22087) | 3.62
12 | NOTCH2 (lysine site: K1058) (UniProt Q04721) | 1.5 (active)
13 | UniProt Q9UKX5 (lysine site: K402) | 0.975 (active)
14 | DSG2 (lysine site: K67) (UniProt Q14126) | 3.97
15 | UniProt Q99653 (lysine site: K188) | 1.18 (active)
16 | UniProt Q6NZI2 (lysine site: K260) | 4.28
17 | GNG12 (lysine site: K34) (UniProt Q9UBI6) | 2.84
18 | VDAC1 (lysine site: K201) (UniProt P21796) | 3.77
19 | ITGA6 (lysine site: K594) (UniProt P23229) | 6.44
20 | UniProt Q15149 (lysine site: K1055) | 1.98 (active)

Row | Target | lysine labeling ratio R10:1
21 | BASP1 (lysine site: K149) (UniProt P80723) | 3.54
22 | UniProt P60866 (lysine site: K34) | 0.547 (active)
23 | PLS3 (lysine site: K59) (UniProt P13797) | 1.41 (active)
24 | PTGFRN (lysine site: K576) (UniProt Q9P2B2) | 2.67
25 | AHNAK (lysine site: K2993) (UniProt Q09666) | 1 (active)
26 | TF (lysine site: K134) (UniProt P02787) | 2.36
27 | TKT (lysine site: K353) (UniProt P29401) | 6
28 | THRAP3 (lysine site: K711) (UniProt Q9Y2W1) | 1.73 (active)
29 | CS (lysine site: K43) (UniProt O75390) | 4.66
30 | FN1 (lysine site: K2030) (UniProt P02751) | 0.807 (active)
31 | TMEM109 (lysine site: K46) (UniProt Q9BVC6) | 3.23
32 | LRPAP1 (lysine site: K340) (UniProt P30533) | 1.47 (active)
33 | F11R (lysine site: K63) (UniProt Q9Y624) | 2.75
34 | XRCC6 (lysine site: K114) (UniProt P12956) | 2.12
35 | TFRC (lysine site: K358) (UniProt P02786) | 1.48 (active)
36 | UniProt P62899 (lysine site: K31) | 1.97 (active)
37 | UniProt Q15149 (lysine site: K1175) | 1.67 (active)
38 | MCAM (lysine site: K134) (UniProt P43121) | 3.83
39 | SEMA4D (lysine site: K219) (UniProt Q92854) | 2.27
40 | ITGB1 (lysine site: K93) (UniProt P05556) | 2.06
